# Results taken from PubChem BioAssay (Tox21).
# A number with no mark means an inactive call. Records with an inconclusive call do not appear. Where a call stands in place of a potency, no number is given. Calls of active or inactive are those of the source. Unless noted, calls come from the whole dose curve; as a rule, active = well fitted curve in the direction sought with a large enough effect in the repeat runs; inconclusive = weak or mixed curves; inactive = no such curve, though single readings can be large; an effect the other way counts as inactive or inconclusive.
# Key:
# [1] = qHTS assay for small molecules that induce genotoxicity in human embryonic kidney cells expressing luciferase-tagged ATAD5 (AID 651632); note: nearly all actives have a fitted effect of over 15% in size
# How it was run: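 Concentration-response screen for ATAD5 upregulation in HEK293T luciferase reporter cells; 16 hr treatment at 37C, then luminescence after 30 min with Amplite at room temperature.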
# [2] = qHTS assay for small molecule agonists of the p53 signaling pathway - cell viability (AID 651633; calls by dose curve; note: nearly all actives have a fitted effect of over 30% in size; note: potency is the fitted concentration of half-maximal effect)
# How it was run: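 p53RE-bla cells were treated with compound for 16 hours at 37 C. Cytotoxicity was then measured as CellTiter-Glo luminescence after 30 min at room temperature.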
# [3] = qHTS assay for small molecules that induce genotoxicity in human embryonic kidney cells expressing luciferase-tagged ATAD5 - cell viability (AID 651634; calls by dose curve; note: nearly all actives have a fitted effect of over 25% in size)
# How it was run: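 15.5 hr compound or vehicle exposure of HEK293T cells expressing luciferase-tagged ATAD5 at 37C; live-cell protease activity is read by fluorescence after 30 min of CellTiter-Fluor.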
# [4] = qHTS assay for small molecule disruptors of the mitochondrial membrane potential - cell viability (AID 720634; calls by dose curve;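 note: human HepG2 liver cancer cells; series mostly up to about 83 µM; nearly all actives have a fitted effect of over 20% in size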)
# How it was run: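 In this qHTS format, HepG2 cells plated overnight were pinned with compound, incubated 1 hr, and assayed for ATP luminescence with CellTiter-Glo after m-MPI dye addition.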
# [5] = qHTS assay to test for compound auto fluorescence at 590 nm (red) in HepG2 cells (AID 720674)
# How it was run: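 Seeding: 2,000 HepG2 cells/well, MEM/10% FBS, overnight 37 C. Dosing: compound vs DMSO. Incubation: 1 hr, 37 C, 5% CO2. Read: fluorescence 540 ex/590 em, Rose Bengal sodium as red reference.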
# [6] = qHTS assay to test for compound auto fluorescence at 460 nm (blue) in HEK293 cells (AID 720678)
# How it was run: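 Blue read-out at excitation 405 nm and emission 460 nm follows overnight compound exposure of HEK293 cells at 37C in 5% CO2. Activity is given as auto fluorescence equivalency to triamterene.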
# [7] = qHTS assay to test for compound auto fluorescence at 590 nm (red) in HEK293 cells (AID 720679)
# How it was run: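 Red channel, Ex/Em 540/590nm; signal expressed as equivalency to Rose Bengal sodium. HEK293, 2,000 cells/well, 10% dialyzed FBS; 23 nL compound pinned after 4-5 hr attachment; overnight 37C/5% CO2 before reading.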
# [8] = qHTS assay to test for compound auto fluorescence at 460 nm (blue) in HEK293 cell free culture (AID 720681)
# How it was run: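 Compounds were added to cell-free DMEM with 10% FBS and fluorescence read directly. The blue channel used 405 nm excitation and 460 nm emission, with triamterene as the reference fluorophore.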
# [9] = qHTS assay to test for compound auto fluorescence at 535 nm (green) in HEK293 cell free culture (AID 720682)
# How it was run: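 Using fluorescein as calibrant, autofluorescence was quantified at 485/535 nm in cell-free DMEM containing 10% FBS after pintool addition of compound or vehicle.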
# [10] = qHTS assay to identify small molecule antagonists of the glucocorticoid receptor (GR) signaling pathway - cell viability counter screen (AID 720693); note: nearly all actives have a fitted effect of over 55% in size; note: potency is the fitted concentration of half-maximal effect
# [11] = qHTS assay to identify small molecule antagonists of the androgen receptor (AR) signaling pathway using the MDA cell line - cell viability counter screen (AID 743041; note: nearly all actives have a fitted effect of over 45% in size; note: potency is the fitted concentration of half-maximal effect)
# How it was run: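 Cytotoxicity counter screen: MDA-kb2 AR-luc cells, compound + R1881, 16 h, 37C, 0% CO2; CellTiter-Fluor added at 15.5 h, fluorescence read after 30 min.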
# [12] = test system: thyroid hormone receptor (rat, GH3 cells); assay: qHTS assay to identify small molecule agonists of the thyroid receptor (TR) signaling pathway (AID 743066; calls by dose curve)
# [13] = qHTS assay to identify small molecule antagonists of the estrogen receptor alpha (ER-alpha) signaling pathway - cell viability counter screen (AID 743074; calls by dose curve;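 note: HEK293 cells carrying ER-alpha-UAS-bla reporter stimulated with 17beta-estradiol; nearly all actives have a fitted effect of over 45% in size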; note: potency is the fitted concentration of half-maximal effect)
# [14] = qHTS assay to identify small molecule that activate the aryl hydrocarbon receptor (AhR) signaling pathway - cell viability counter screen (AID 743086);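 note: HepG2 liver cells carrying the AhR DRE luciferase reporter; series mostly up to about 70 µM; nearly all actives have a fitted effect of over 45% in size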
# How it was run: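 HepG2-AhR-luc (HG2L7.5c1) cells, 4000/well, treated 24 h at 37 C with compound; viability measured as CellTiter-Fluor fluorescence after 30 min in the same wells as the luciferase read.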
# [15] = qHTS assay to identify small molecule phospholipidosis (PLD) inducers (AID 1259344; active = well fitted curve in the direction sought with a large enough effect; an effect the other way counts as inactive or inconclusive)
# How it was run: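 Read-out is LipidTOX Red fluorescence (ex 595/em 615) imaged in HepG2 cells after 24 h compound exposure at 37 C, with Hoechst nuclear counterstain (ex 352/em 461) allowing per-cell normalisation.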
# [16] = target: Nuclear receptor subfamily 1 group I member 2 (Rattus norvegicus) (UniProt Q9R1A7); assay: Rat pregnane X receptor (rPXR) activation by small molecules, qHTS assay (AID 1346983); settings: rPXR luciferase reporter cells, One-Glo luminescence, 24 h; max activation: active compounds read high; note: nearly all actives have a fitted effect of over 20% in size
# How it was run: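 Cell-based rPXR activation assay: rPXR cells, 2,000 per well, rested 5hr at 37 C, then exposed to compounds in DMSO for 24 hr at 37 C. Luciferase activity read by One-Glo luminescence after 30 min at room temperature.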
# [17] = target: Nuclear receptor subfamily 1 group I member 2 (Homo sapiens) (UniProt O75469); assay: CYP3A4 induction through human pregnane X receptor (PXR) by small molecules, qHTS assay (AID 1346984); note: nearly all actives have a fitted effect of over 40% in size; note: potency is the fitted concentration of half-maximal effect
# How it was run: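 After 24 h at 37C with compound, DPX-2 cells (HepG2, co-transfected PXR response element and CYP3A4 promoter-luciferase) got 3uM final P450-Glo Luciferin-IPA for 3 h; One-Glo luminescence followed.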
# [18] = qHTS assay to identify small molecule antagonists of the estrogen receptor alpha (ER-alpha) signaling pathway using the BG1 cell line - cell viability counter screen (AID 743081);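 note: compound given together with 17beta-estradiol as the ER stimulus; nearly all actives have a fitted effect of over 45% in size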; note: potency is the fitted concentration of half-maximal effect
# Aromatase (Homo sapiens) = Aromatase (Homo sapiens) (UniProt P11511); assay: qHTS assay to identify aromatase inhibitors (AID 743083); note: nearly all actives have a fitted effect of over 55% in size; note: potency is the fitted concentration of half-maximal effect
# [19] = qHTS assay to identify aromatase inhibitors - cell viability counter screen (AID 743084);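 note: cells stimulated with testosterone during compound exposure; nearly all actives have a fitted effect of over 55% in size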
# Nuclear receptor subfamily 1 group I member 2 (Rattus norvegicus), sequence (Q9R1A7 whole entry, looked up): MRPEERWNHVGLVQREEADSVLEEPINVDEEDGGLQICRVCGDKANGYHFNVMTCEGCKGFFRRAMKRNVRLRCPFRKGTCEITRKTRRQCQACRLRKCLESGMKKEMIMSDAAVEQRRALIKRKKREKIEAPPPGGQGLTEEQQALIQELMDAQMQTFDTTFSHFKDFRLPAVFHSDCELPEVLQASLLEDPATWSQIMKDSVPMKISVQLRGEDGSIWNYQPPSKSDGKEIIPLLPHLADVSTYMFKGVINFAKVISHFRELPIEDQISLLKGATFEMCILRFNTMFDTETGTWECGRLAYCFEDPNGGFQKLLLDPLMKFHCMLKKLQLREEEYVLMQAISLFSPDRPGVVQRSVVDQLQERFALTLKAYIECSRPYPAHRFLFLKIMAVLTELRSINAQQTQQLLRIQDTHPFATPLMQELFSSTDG
# Aromatase (Homo sapiens), sequence (P11511 whole entry, looked up): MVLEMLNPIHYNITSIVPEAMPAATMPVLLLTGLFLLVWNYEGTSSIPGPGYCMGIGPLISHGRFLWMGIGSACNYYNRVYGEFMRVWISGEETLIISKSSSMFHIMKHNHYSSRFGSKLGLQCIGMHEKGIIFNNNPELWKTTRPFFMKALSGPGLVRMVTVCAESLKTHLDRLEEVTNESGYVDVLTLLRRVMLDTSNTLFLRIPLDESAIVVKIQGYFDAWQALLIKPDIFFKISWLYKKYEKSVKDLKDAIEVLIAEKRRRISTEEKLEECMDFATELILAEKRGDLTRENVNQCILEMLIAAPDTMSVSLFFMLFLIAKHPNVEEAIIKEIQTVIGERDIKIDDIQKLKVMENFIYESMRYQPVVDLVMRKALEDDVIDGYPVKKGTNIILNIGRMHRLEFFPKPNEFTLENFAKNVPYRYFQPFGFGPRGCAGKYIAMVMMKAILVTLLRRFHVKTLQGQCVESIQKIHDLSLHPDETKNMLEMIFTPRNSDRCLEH
SMILES,Potency [1],Potency [2],Potency [3],Potency [4],outcome [5],Potency [6],outcome [7],Potency [8],Potency [9],Potency [10],Potency [11],Potency [12],Potency [13],Potency [14],Potency [15],max activation [16] [%],Potency [17],Potency [18],Potency (Aromatase (Homo sapiens)),Potency [19]
CCC(=O)O[C@@](Cc1ccccc1)(c1ccccc1)[C@@H](C)CN(C)C,inactive,inactive,inactive,inactive,inactive,inactive,inactive,inactive,inactive,inactive,inactive,inactive,inactive,inactive,inactive,0.731,inactive,,,
O=C1CCCCC1CN1CCCCC1 (stereo not given),inactive,inactive,inactive,inactive,inactive,inactive,inactive,inactive,inactive,inactive,inactive,inactive,inactive,inactive,inactive,-4.76,inactive,inactive,inactive,inactive
COC1=CC=C2[C@H]3Cc4ccc(OC)c5c4[C@@]2(CCN3C)[C@H]1O5,inactive,inactive,inactive,inactive,inactive,inactive,inactive,inactive,inactive,inactive,inactive,inactive,inactive,inactive,inactive,-7.33,inactive,inactive,inactive,inactive
CN(C)CCCCCCN(C)C,,inactive,inactive,inactive,inactive,inactive,inactive,inactive,inactive,inactive,inactive,inactive,inactive,inactive,,,,inactive,inactive,inactive
Cc1ccccc1-n1c(CF)nc2ccc(N)cc2c1=O,inactive,inactive,inactive,inactive,inactive,inactive,inactive,inactive,inactive,inactive,inactive,inactive,inactive,inactive,inactive,-3.24,7.08 µM (active),inactive,inactive,inactive
Oc1c(Cl)cc(Cl)cc1Cl,,,,,inactive,inactive,inactive,inactive,inactive,,,inactive,,,,,,,inactive,
CCNCC(O)c1cccc(O)c1 (stereo not given),inactive,inactive,inactive,inactive,inactive,inactive,inactive,inactive,inactive,inactive,inactive,inactive,inactive,inactive,inactive,1.03,inactive,,inactive,inactive
COC(COC(N)=O)C1=C(N2CC2)C(=O)C(C)=C(N2CC2)C1=O (stereo not given),inactive,7.5 µM (active),inactive,inactive,inactive,inactive,inactive,inactive,inactive,1.9 µM (active),13.3 µM (active),,13.4 µM (active),,inactive,-20.2,inactive,6.68 µM (active),21.1 µM (active),
CCC1(c2cnc[nH]2)Cc2ccccc2C1,inactive,inactive,inactive,inactive,inactive,inactive,inactive,inactive,inactive,inactive,inactive,inactive,inactive,inactive,inactive,,,inactive,26.6 µM (active),inactive
CCC1(C)CC(=O)NC(=O)C1,inactive,inactive,inactive,inactive,inactive,inactive,inactive,inactive,inactive,inactive,inactive,inactive,inactive,inactive,inactive,0.0054,inactive,inactive,inactive,inactive
CCC1(CC)C(=O)NC(=O)N(C)C1=O,inactive,inactive,inactive,inactive,inactive,inactive,inactive,inactive,inactive,inactive,,inactive,inactive,inactive,inactive,-3.02,inactive,inactive,inactive,inactive
c1ccccc1,inactive,inactive,inactive,inactive,inactive,inactive,inactive,inactive,inactive,inactive,inactive,inactive,inactive,inactive,,,,inactive,inactive,inactive
Cc1ccc([N+](=O)[O-])c(C)c1,,,,,,,,,,,,,,,,,,,inactive,
CNC(=O)OCC[N+](C)(C)C,inactive,inactive,inactive,inactive,inactive,inactive,inactive,inactive,inactive,inactive,inactive,,inactive,inactive,inactive,0.49,inactive,inactive,inactive,inactive
NCC(O)c1cccc(O)c1 (stereo not given),inactive,inactive,inactive,inactive,inactive,inactive,inactive,inactive,inactive,inactive,inactive,inactive,inactive,inactive,inactive,-2.06,inactive,inactive,inactive,inactive
